Source: PubChem BioAssay (Tox21)
Several values for one entry are separate records, joined by “and”; a condition that tells them apart may be missing. Equal values may be shown once. Records with an inconclusive call do not appear. Entries that show only a call come without a potency. More than one record can exist for a structure, and the calls need not agree. Activity calls are given as the source filed them. Unless noted, calls follow the shape of the dose curve; as a rule, active = well fitted curve in the direction sought with a large enough effect in the repeat runs; inconclusive = weak or mixed curves; inactive = no such curve, though single readings can be large; an effect the other way counts as inactive or inconclusive.

How the values were obtained:
[1] = qHTS assay to identify small molecule agonists of the androgen receptor (AR) signaling pathway in the presence of an antagonist - cell viability counter screen (AID 1259379); also: nearly all actives have a fitted effect of over 25% in size; also: potency is read from the fitted curve at half-maximal effect;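 as to activity change, negative = cytotoxicity: MDA-kb2 human breast cancer cells carrying an MMTV luciferase reporter; series mostly up to about 92 µM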
How it was run: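 MDA-kb2 viability measured by CellTiter-Fluor fluorescence in the same wells as the luciferase signal; nilutamide 3.0uM final; 15-point compound titration; 16 hr at 37C.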

[2] = qHTS assay to identify small molecule antagonists of the estrogen receptor beta (ER-beta) signaling pathway - cell viability counter screen (AID 1259382); also: nearly all actives have a fitted effect of over 55% in size; also: potency is read from the fitted curve at half-maximal effect;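 as to activity change, negative = cytotoxicity: HEK293T cells carrying ER-beta-UAS-bla reporter stimulated with estradiol; series mostly up to about 92 µM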
How it was run: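 Readout: luminescence, CellTiter-Glo, same wells as bla assay. System: ER-beta-UAS-bla GripTite HEK293T, 2% charcoal-stripped FBS. Exposure: compounds plus 1nM 17-beta-estradiol, 16 hr, 37C.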

[3] = qHTS assay to identify small molecule agonists or antagonists of the thyroid stimulating hormone receptor (TSHR) signaling pathway - wild type cell line counter screen (AID 1259384; calls by dose curve)
How it was run: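 Counter screen in untransfected Hek293: compounds (15-point titration, triplicate) plus phosphodiesterase inhibitor Ro20-1724 added after 18 h plating; 30 min RT. Intracellular cAMP via competitive d2/cryptate immunoassay, 1 h incubation.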

[4] = target: Thyrotropin receptor (Homo sapiens) (UniProt P16473); assay: qHTS assay to identify small molecule antagonists of the thyroid stimulating hormone receptor (TSHR) signaling pathway (AID 1259385; calls by dose curve; also: nearly all actives have a fitted effect of over 20% in size; also: potency is read from the fitted curve at half-maximal effect)
How it was run: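 Antagonist mode: compound-treated TSHR-expressing HEK293 cells were stimulated with 1.5 ng/mL TSH (final) in presence of Ro20-1724 for 30 min at RT. HTRF cAMP detection after 1 h; each compound tested at 15 concentrations, triplicate.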

[5] = target: Progesterone receptor (Homo sapiens) (UniProt P06401); assay: qHTS assay to identify small molecule agonists of the progesterone receptor (PR) signaling pathway (AID 1346784; calls by dose curve; also: nearly all actives have a fitted effect of over 30% in size; also: potency is read from the fitted curve at half-maximal effect)
How it was run: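 Agonist mode, quantitative HTS format in a HEK 293T line expressing a UAS-controlled beta-lactamase reporter; 16 hr compound exposure at 37C in 2% charcoal-stripped FBS, then LiveBLAzer B/G FRET fluorescence.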

[6] = qHTS assay to identify small molecule agonists of the progesterone receptor (PR) signaling pathway - cell viability counter screen (AID 1346799; calls by dose curve; also: nearly all actives have a fitted effect of over 45% in size; also: potency is read from the fitted curve at half-maximal effect)
How it was run: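 Counter screen for cytotoxicity: compound-treated PR-UAS-bla HEK293T cells (16 hr, 37C, 5% CO2) were assayed with CellTiter-Glo, luminescence measured after 30 min at room temperature.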

[7] = qHTS assay to identify small molecule antagonists of the TGF-beta/Smad signaling pathway - cell viability counter screen (AID 1346824); also: nearly all actives have a fitted effect of over 50% in size; also: potency is read from the fitted curve at half-maximal effect
How it was run: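 Cytotoxicity counter-screen run in the same wells as the beta-lactamase Smad reporter read: CellTiter-Glo luminescence after 30 min at room temperature. HEK 293T SBE-bla cells had 5 hr compound exposure at 37 C with TGF-beta1 (0.25 ng/mL stock).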

[8] = qHTS assay to identify small molecule agonists of the TGF-beta/Smad signaling pathway - cell viability counter screen (AID 1346829); also: nearly all actives have a fitted effect of over 45% in size; also: potency is read from the fitted curve at half-maximal effect; as to activity change, negative = cytotoxicity: top concentration of the series differs between compounds
How it was run: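 Here the cytotoxicity of library compounds is measured in SBE-bla HEK 293T cells treated for 5 hr, using CellTiter-Glo added to wells already read for the beta-lactamase reporter.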

[9] = qHTS assay to identify small molecule agonists of the TGF-beta/Smad signaling pathway (AID 1346859; active = well fitted activation curve with a large enough effect in the signal ratio in the repeat runs, not every such curve was filed as active; the % refers to the signal ratio; also: series mostly up to about 77 µM)
How it was run: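 Smad-responsive beta-lactamase reporter cells (HEK 293T) received compounds from DMSO stocks after overnight attachment, were incubated 5 hr, then treated 2 hr with FRET substrate before dual-emission fluorescence measurement (405 nm excitation).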

[10] = target: Thyrotropin-releasing hormone receptor (Homo sapiens) (UniProt P34981); assay: qHTS assay to identify small molecule antagonists of the thyrotropin-releasing hormone receptor (TRHR) signaling pathway (AID 1346877; active = well fitted inhibition curve with a large enough effect in the repeat runs, not every such curve was filed as active; also: potency is read from the fitted curve at half-maximal effect)
How it was run: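 Overnight-plated (18 h, 37 °C) HEK293 cells expressing TRHR were dye-loaded 2 h, treated with compound, then stimulated with TRH at 1 nM final. Fluorescence intensity was captured every second for 3 min.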

[11] = target: Thyrotropin-releasing hormone receptor (Homo sapiens) (UniProt P34981); assay: qHTS assay to identify small molecule agonists of the thyrotropin-releasing hormone receptor (TRHR) signaling pathway (AID 1346891; calls by dose curve;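 also: HEK293 cells expressing TRHR with calcium dye readout; series mostly up to about 58 µM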)
How it was run: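 Agonist-mode calcium mobilisation screen: TRHR-transfected HEK293 cells cultured overnight (18 h), dye-loaded for 2 h at 37 °C, exposed to compounds, and monitored by fluorescence for 3 min.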

[12] = Human pregnane X receptor (PXR) small molecule agonists, qHTS cell viability counter screen (AID 1346977); also: nearly all actives have a fitted effect of over 50% in size; also: potency is read from the fitted curve at half-maximal effect
How it was run: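 Measures live-cell protease fluorescence (CellTiter-Fluor) in PXR-Luc HepG2 cells treated 24hr with compounds at 37C. Cells had 5hr to attach before pin transfer of DMSO solutions.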

[13] = qHTS assay to identify small molecule agonists of the estrogen receptor beta (ER-beta) signaling pathway - cell viability counter screen (AID 1259380); also: nearly all actives have a fitted effect of over 30% in size; also: potency is read from the fitted curve at half-maximal effect
How it was run: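 Measured: luminescence from CellTiter-Glo after 30 min at room temperature, added to wells already read for the LiveBLAzer FRET reporter (2 hr substrate); ER-beta-UAS-bla HEK293T cells had 16 hr compound treatment at 37C, 5% CO2.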

[14] = qHTS assay to identify small molecule agonists of the estrogen receptor alpha (ER-alpha) signaling pathway in the presence of an antagonist - cell viability counter screen (AID 1259386);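 also: series mostly up to about 92 µM; cells exposed to compounds for 22 h at 37 °C before the viability read; nearly all actives have a fitted effect of over 30% in size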
How it was run: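 The test measures whether compounds kill ER-alpha reporter cells (VM7Luc4E2) under antagonist co-treatment (ICI-182,780, 10.0nM). Fluorescence from CellTiter-Fluor is read after a 22hr exposure.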

[15] = target: Progesterone receptor (Homo sapiens) (UniProt P06401); assay: qHTS assay to identify small molecule antagonists of the progesterone receptor (PR) signaling pathway (AID 1346795; active = well fitted inhibition curve with a large enough effect in the signal ratio in the repeat runs, not every such curve was filed as active; the % refers to the signal ratio)
How it was run: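 HEK293T PR-UAS-bla reporter cells in charcoal-stripped serum (2%) received compound after a 6 hr settling period, followed by R5020 agonist at 1 nM final; 16 hr incubation preceded the FRET substrate step and fluorescence measurement.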

[16] = qHTS assay to identify small molecule antagonists of the progesterone receptor (PR) signaling pathway - cell viability counter screen (AID 1346798); also: series mostly up to about 92 µM; nearly all actives have a fitted effect of over 50% in size
How it was run: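 Same-well multiplex: after 16 hr at 37C with compound and R5020 stimulation, HEK293T cells carrying a UAS-bla reporter received LiveBLAzer substrate (2 hr RT), then CellTiter-Glo (30 min RT) for luminescent viability.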

[17] = target: Androgen receptor (Homo sapiens) (UniProt P10275); assay: qHTS assay to identify small molecule agonists of the androgen receptor (AR) signaling pathway in the presence of an antagonist (AID 1259381; calls by dose curve; also: nearly all actives have a fitted effect of over 15% in size)
How it was run: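 Luminescent ONE-Glo read, 30min at room temperature, follows 16hr compound exposure (15 concentrations) of MDA-kb2 cells at 37C, 0% CO2, with nilutamide added at 3.0uM final.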

[18] = target: Estrogen receptor (Homo sapiens) (UniProt P03372); assay: qHTS assay to identify small molecule agonists of the estrogen receptor alpha (ER-alpha) signaling pathway in the presence of an antagonist (AID 1259383; calls by dose curve; also: top concentration of the series differs between compounds; nearly all actives have a fitted effect of over 15% in size)
How it was run: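 Quantitative HTS confirmation: compounds titrated at 15 concentrations onto estrogen-deprived VM7Luc4E2 cells carrying a four-ERE luciferase construct, with ICI-182,780 present at 10.0nM final. Signal is luminescence after 22hr exposure.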

Chain of Estrogen receptor (Homo sapiens) (P03372 whole entry, looked up): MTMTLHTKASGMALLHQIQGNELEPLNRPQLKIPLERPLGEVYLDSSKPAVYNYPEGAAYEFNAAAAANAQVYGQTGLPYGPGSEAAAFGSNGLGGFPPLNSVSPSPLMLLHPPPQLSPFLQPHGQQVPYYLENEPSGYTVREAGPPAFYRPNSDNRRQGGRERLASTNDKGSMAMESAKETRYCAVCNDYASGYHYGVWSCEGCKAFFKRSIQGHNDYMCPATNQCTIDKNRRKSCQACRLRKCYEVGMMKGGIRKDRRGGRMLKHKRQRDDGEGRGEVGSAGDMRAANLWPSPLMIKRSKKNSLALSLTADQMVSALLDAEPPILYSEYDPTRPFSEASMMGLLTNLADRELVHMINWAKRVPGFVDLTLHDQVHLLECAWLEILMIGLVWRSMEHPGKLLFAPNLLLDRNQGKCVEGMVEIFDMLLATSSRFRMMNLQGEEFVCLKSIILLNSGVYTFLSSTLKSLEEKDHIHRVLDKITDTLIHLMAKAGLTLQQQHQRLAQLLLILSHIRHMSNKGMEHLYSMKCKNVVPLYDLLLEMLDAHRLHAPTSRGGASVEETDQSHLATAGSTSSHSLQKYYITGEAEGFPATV
Chain of Progesterone receptor (Homo sapiens) (P06401 whole entry, looked up): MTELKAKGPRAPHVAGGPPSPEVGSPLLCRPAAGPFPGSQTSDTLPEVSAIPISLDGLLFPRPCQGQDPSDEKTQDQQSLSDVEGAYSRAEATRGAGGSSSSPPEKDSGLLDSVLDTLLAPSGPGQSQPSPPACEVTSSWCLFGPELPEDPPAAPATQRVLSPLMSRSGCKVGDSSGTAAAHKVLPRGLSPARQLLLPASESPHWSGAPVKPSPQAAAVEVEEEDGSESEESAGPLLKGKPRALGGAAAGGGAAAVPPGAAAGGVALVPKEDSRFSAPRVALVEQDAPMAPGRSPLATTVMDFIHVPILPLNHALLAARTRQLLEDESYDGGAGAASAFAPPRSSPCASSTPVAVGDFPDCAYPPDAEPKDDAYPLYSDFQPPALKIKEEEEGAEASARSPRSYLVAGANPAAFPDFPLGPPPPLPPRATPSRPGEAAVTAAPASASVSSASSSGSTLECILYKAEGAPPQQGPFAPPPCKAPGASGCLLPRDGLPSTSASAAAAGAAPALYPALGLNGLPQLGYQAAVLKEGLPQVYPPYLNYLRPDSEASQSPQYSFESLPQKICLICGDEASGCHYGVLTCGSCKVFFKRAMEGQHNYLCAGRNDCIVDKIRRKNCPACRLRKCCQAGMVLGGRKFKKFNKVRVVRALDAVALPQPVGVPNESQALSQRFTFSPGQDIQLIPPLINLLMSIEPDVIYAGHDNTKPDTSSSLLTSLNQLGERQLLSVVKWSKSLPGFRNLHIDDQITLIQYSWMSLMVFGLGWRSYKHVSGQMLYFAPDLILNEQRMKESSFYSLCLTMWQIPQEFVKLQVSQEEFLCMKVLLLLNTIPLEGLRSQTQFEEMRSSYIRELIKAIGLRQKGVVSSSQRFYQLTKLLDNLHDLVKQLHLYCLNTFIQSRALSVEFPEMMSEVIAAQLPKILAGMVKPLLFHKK
Chain of Thyrotropin receptor (Homo sapiens) (P16473 whole entry, looked up): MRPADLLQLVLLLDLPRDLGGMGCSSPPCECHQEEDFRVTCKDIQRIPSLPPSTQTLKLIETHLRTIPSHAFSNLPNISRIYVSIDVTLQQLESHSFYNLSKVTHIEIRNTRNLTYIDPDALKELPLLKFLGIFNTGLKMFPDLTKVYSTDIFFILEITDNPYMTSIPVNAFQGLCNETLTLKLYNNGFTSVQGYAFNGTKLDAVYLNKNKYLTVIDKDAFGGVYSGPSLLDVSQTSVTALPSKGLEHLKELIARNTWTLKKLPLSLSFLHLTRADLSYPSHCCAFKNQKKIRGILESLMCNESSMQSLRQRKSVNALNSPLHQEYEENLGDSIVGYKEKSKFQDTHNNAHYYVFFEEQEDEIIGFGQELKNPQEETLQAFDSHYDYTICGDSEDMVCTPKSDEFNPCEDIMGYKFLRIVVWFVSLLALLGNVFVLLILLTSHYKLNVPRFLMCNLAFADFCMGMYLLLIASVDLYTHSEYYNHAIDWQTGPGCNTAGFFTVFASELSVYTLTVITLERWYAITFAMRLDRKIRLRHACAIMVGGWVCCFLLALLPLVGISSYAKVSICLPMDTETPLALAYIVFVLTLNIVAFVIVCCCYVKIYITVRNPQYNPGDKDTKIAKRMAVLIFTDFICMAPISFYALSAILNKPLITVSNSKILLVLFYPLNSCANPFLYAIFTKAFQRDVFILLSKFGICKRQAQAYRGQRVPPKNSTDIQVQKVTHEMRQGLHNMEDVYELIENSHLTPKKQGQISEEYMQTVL
Chain of Thyrotropin-releasing hormone receptor (Homo sapiens) (P34981 whole entry, looked up): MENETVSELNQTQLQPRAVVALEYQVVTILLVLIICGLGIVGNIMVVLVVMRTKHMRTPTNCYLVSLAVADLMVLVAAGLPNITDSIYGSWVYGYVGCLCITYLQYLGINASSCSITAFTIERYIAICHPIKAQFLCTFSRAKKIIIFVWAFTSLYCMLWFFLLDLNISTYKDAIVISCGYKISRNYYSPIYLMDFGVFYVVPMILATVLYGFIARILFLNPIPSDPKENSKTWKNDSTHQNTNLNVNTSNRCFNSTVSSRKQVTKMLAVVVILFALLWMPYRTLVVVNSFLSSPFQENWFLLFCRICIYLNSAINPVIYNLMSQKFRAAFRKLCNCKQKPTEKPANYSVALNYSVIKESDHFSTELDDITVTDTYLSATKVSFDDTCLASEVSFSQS
Chain of Androgen receptor (Homo sapiens) (P10275 whole entry, looked up): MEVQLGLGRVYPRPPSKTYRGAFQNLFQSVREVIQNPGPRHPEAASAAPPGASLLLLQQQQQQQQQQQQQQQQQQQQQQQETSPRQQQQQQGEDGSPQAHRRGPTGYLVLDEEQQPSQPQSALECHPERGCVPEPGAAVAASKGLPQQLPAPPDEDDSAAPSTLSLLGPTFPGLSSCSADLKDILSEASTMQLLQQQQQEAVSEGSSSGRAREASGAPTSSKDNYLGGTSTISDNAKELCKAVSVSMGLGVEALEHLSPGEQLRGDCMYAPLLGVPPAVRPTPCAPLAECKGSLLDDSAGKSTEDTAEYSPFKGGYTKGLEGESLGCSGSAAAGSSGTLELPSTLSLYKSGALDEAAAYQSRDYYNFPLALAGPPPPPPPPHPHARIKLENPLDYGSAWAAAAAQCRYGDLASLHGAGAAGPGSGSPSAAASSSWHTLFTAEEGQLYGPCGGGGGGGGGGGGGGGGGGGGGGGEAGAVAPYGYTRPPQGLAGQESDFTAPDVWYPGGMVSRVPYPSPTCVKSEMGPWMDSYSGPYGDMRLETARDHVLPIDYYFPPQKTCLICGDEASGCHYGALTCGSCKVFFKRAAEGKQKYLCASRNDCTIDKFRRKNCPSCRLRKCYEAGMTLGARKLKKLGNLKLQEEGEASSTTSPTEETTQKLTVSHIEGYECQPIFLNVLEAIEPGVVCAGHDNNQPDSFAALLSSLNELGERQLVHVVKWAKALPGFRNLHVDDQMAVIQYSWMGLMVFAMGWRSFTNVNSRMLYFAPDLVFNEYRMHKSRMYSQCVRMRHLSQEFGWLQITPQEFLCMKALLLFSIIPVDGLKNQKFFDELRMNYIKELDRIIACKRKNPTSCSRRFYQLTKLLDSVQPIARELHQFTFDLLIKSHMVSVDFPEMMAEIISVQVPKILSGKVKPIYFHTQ

Row | SMILES | Potency [1] | Potency [2] | Potency [3] | Potency [4] | Potency [5] | Potency [6] | Potency [7] | Potency [8] | outcome [9] | Potency [10] | Potency [11] | Potency [12] | Potency [13] | Potency [14] | Potency [15] | Potency [16] | activity change, negative = inhibition [15] | activity change, negative = cytotoxicity [6] | Potency [17] | Potency [18]
1 | CN(C)c1ccc(C(=C2C=CC(=[N+](C)C)C=C2)c2ccccc2)cc1 | 3.86 µM (active) and 3.35 µM (active) and 2.66 µM (active) | 7.5 µM (active) [middle of 4 runs] | inactive | 29.8 µM (active) and inactive | inactive | 9.69 µM (active) and 7.5 µM (active) and 8.41 µM (active) | 8.49 µM (active) [middle of 4 runs] | 8.49 µM (active) [middle of 4 runs] | inactive | 26.9 µM (active) and inactive | inactive | 2.37 µM (active) [middle of 4 runs] |  |  |  |  |  |  |  | 
2 | OCCOCCN1CCN(C(c2ccccc2)c2ccc(Cl)cc2)CC1 (stereo not given) | 53.8 µM (active) and inactive | 26.9 µM (active) |  | inactive |  | 33.9 µM (active) | inactive |  | inactive | inactive | inactive | 24 µM (active) | 30.2 µM (active) | inactive |  |  |  |  |  | 
3 | CC1=C(C=O)C(C)(C)CC=C1 | inactive | inactive |  | inactive | inactive | inactive | inactive | inactive | inactive | inactive | inactive | inactive |  | inactive | inactive |  |  |  |  | 
4 | COC(=O)[C@H]1[C@H]2C[C@@H]3c4[nH]c5cc(OC)ccc5c4CCN3C[C@H]2C[C@@H](OC(=O)c2cc(OC)c(OC)c(OC)c2)[C@@H]1OC | inactive |  |  | inactive | inactive | inactive | inactive | inactive |  |  |  | 39.7 µM (active) and inactive | 8.62 µM (active) and 9.96 µM (active) and 11.9 µM (active) | inactive | inactive | inactive |  |  |  | 
5 | O=C(O)c1cn(-c2ccc(F)cc2)c2cc(N3CCNCC3)c(F)cc2c1=O | inactive | inactive | inactive | inactive | inactive |  | inactive | inactive | inactive |  |  | inactive | inactive | inactive |  | inactive | 13.8% [at 18.9 µM] (inactive) | 10.6% [at 19 µM] (inactive) |  | 
6 | CCCN[C@H]1CCc2nc(N)sc2C1 | inactive | inactive |  | inactive | inactive | inactive | inactive | inactive | inactive |  |  | inactive | inactive | inactive | inactive |  |  |  |  | 
7 | CCc1ccc(C(c2ccc(CC)cc2)C(Cl)Cl)cc1 | inactive | inactive |  | inactive | inactive | inactive | inactive | inactive | inactive | inactive | inactive | inactive |  | inactive |  | inactive |  |  | inactive | inactive
8 | [Cl][In]([Cl])[Cl] | inactive | inactive |  |  | inactive and 27.3 µM (active) |  | inactive | inactive | inactive | inactive | inactive | inactive |  | inactive | inactive |  |  |  |  | inactive
9 | c1ccc2c(c1)-c1cccc3c1c-2cc1ccccc13 | inactive | inactive | inactive | inactive |  | inactive | inactive | inactive |  |  |  | inactive |  | inactive |  | inactive |  |  |  | inactive
10 | Cc1cc(Cc2cc(C)cc(C(C)(C)C)c2O)c(O)c(C(C)(C)C)c1 | 61.4 µM (active) and 68.6 µM (active) | 17.3 µM (active) and 21.7 µM (active) |  | inactive |  | 27.4 µM (active) | 49.2 µM (active) and 54.9 µM (active) | 43.9 µM (active) and 54.9 µM (active) | inactive | inactive | inactive | 39.8 µM (active) and 61.1 µM (active) |  |  |  |  |  |  |  | inactive
11 | CC1COc2c(N3CCN(C)CC3)c(F)cc3c(=O)c(C(=O)O)cn1c23 (stereo not given) | inactive | inactive | inactive | inactive | inactive | inactive | inactive | inactive | inactive | inactive | inactive | inactive | inactive | inactive |  | inactive |  |  |  | 
12 | c1cc(C(c2ccc(OCC3CO3)cc2)C(c2ccc(OCC3CO3)cc2)c2ccc(OCC3CO3)cc2)ccc1OCC1CO1 (stereo not given) | inactive | inactive | inactive | inactive | inactive | inactive | inactive | inactive |  | inactive | inactive | inactive |  | inactive | inactive |  |  |  |  | inactive
13 | NC12CC3CC(CC(C3)C1)C2 | inactive | inactive |  |  | inactive | inactive | inactive | inactive | inactive |  |  | inactive | inactive | inactive | inactive | inactive |  |  |  | 
14 | c1ccc2cc3c(ccc4ccccc43)cc2c1 | inactive | inactive | inactive | inactive | inactive | inactive | inactive |  | inactive |  |  | inactive | inactive | inactive |  | inactive |  |  |  | 
15 | CC(C)(C)NC(=O)[C@@H]1CN(Cc2cccnc2)CCN1C[C@@H](O)C[C@@H](Cc1ccccc1)C(=O)N[C@H]1c2ccccc2C[C@H]1O | inactive | inactive |  |  | inactive | inactive | inactive |  | inactive |  |  | inactive |  | inactive | inactive | inactive |  |  |  | 
